In PubChem BioAssay (Tox21):
Inconclusive results are not listed. A number with no mark means an inactive call. Calls of active or inactive are those of the source. Calls follow the shape of the dose curve; as a rule, active = well fitted cell-killing curve with a large enough effect in the repeat runs; inconclusive = weak or mixed curves, or effect the other way; inactive = no such curve, though single readings can be large or run the other way.
% is scaled to controls: 0 for no effect and ±100 for the full control effect; potency is read from the fitted curve at half-maximal effect.

Experiment: qHTS assay to identify small molecule agonists of the RXR signaling pathway - cell viability counter screen (AID 1159529); also: nearly all actives have a fitted effect of over 50% in size
Conditions: RXR-alpha-bla HEK293T viability, CellTiter-Glo, 16 h; series mostly up to 76.8 µM; activity change, negative = cytotoxicity: at the top concentration
Description: National Center for Advancing Translational Sciences [NCATS]
NIH Chemical Genomics Center [NCGC]
U.S. Environmental Protection Agency [EPA]
National Institutes of Environmental Health Sciences [NIEHS]
National Toxicology Program [NTP]
U.S. Food and Drug Administration [FDA]
The Retinoid X receptor (RXR), a nuclear hormone receptor expressed in liver, spleen, placenta, epidermis, central nervous system. These receptors are able to form homo and heterodimers with other nuclear receptors and due to this heterodimerizing ability, RXR functions as master regulators producing diverse physiological effects. Three subtypes of RXR exist; alpha, beta and gamma. Retinoid X receptor alpha (RXR-alpha) has potential roles in metabolic signaling pathways, skin alopecia, dermal cysts, cardiac development, insulin sensitization etc. Therefore screening environmental chemicals on RXR-alpha signaling can be used for the studies focused on such therapeutic applications. For quantification of RXR-alpha ligands signaling, GeneBLAzer RXR alpha-UAS-bla HEK 293T (Life Technologies, Carlsbad, CA) cells containing a beta-lactamase reporter-gene under control of Retinoid X receptor-alpha response element were used to screen Tox21 10K library. The cytotoxicity of the Tox21 compound library against the RXR-alpha HEK 293T cell line was tested in parallel by measuring cell viability using CellTiter-Glo assay (Promega Corporation, Madison, WI) in the same wells.
Tox21 Assay Protocol Summary:
RXR-alpha HEK 293T cells were dispensed at 2,000 cells/6 uL of assay medium containing 2% charcoal-stripped FBS using a Multidrop Combi (ThermoFisher Scientific, Waltham, MA) dispenser. The assay was performed in black wall/clear-bottom 1536-well plates (Greiner Bio-One North America Inc. Monroe, NC). Tetraoctyl ammonium bromide was used as a positive control in the cytotoxicity screen. After the assay plates were incubated at 37 C and 5% CO2 for 5 hr, 23 nL of compounds dissolved in DMSO, positive control or DMSO only were transferred to the assay plate by a Pintool station (Kalypsys, San Diego, CA). The assay plates were incubated at 37 C and 5% CO2 for 16 hr. One uL of LiveBLAzer B/G FRET substrate (Life Technologies) was added using a Flying Reagent Dispenser (FRD) (Aurora Discovery, San Diego, CA) and the plates were incubated at room temperature for 2 hr. Fluorescence intensity (405 nm excitation, 460/530 nm emission) was measured using an Envision plate reader (PerkinElmer, Shelton, CT). For cytotoxicity, 4 uL/well of CellTiter-Glo reagent was added into the assay plates using an FRD. After 30 min incubation at room temperature, the luminescence intensity was measured using a ViewLux plate reader (PerkinElmer).
With `O=[N+]([O-])c1cccc(O)c1` the “activity change, negative = cytotoxicity” value was 0.0374%. For `C=C(C)CN(CC)c1c([N+](=O)[O-])cc(C(F)(F)F)cc1[N+](=O)[O-]`, the “activity change, negative = cytotoxicity” value was -14.6%. In the case of `CC1(C(=O)Nc2ccc(O)c(Cl)c2Cl)CCCCC1`, the “activity change, negative = cytotoxicity” value is reported as -13.1%. For `CC(C)(C)NCC(O)c1cc(Cl)c(N)c(Cl)c1` (stereo not given), the “activity change, negative = cytotoxicity” value was -9.9% [at 35.3 µM]. In the case of `CC1=NNC(=O)N(/N=C/c2cccnc2)C1`, the “activity change, negative = cytotoxicity” value is reported as 3.81%. With `CNCC(=O)c1ccc(O)c(O)c1` the “activity change, negative = cytotoxicity” value was 10.1% [at 35.3 µM]. In the case of `Oc1c(Cl)cccc1Cl`, the “activity change, negative = cytotoxicity” value is reported as 2.39%. With `CCOP(=S)(OCC)SCSc1ccc(Cl)cc1` the “activity change, negative = cytotoxicity” value was -17.2%. With `Clc1cccc(N2CCNCC2)c1` the “activity change, negative = cytotoxicity” value was -0.452% [at 35.3 µM]. For `OCCSCSCCO`, the “activity change, negative = cytotoxicity” value was 4.84%. In the case of `CC(C)[N+](=O)[O-]`, the “activity change, negative = cytotoxicity” value is reported as 6.35%. With `CCC(Cl)[N+](=O)[O-]` (stereo not given) the “activity change, negative = cytotoxicity” value was 0.0076%. For `ClC(Cl)Br`, the “activity change, negative = cytotoxicity” value was -10.6%. With `COc1ccc(C(=O)N2CCCC2=O)cc1` the “activity change, negative = cytotoxicity” value was 18.6% [at 35.3 µM]. With `CC(C)(C)C(=O)C(Oc1ccc(Cl)cc1)n1cncn1` (stereo not given) the “activity change, negative = cytotoxicity” value was -7.29%. For `N#CC(O)c1ccccc1` (stereo not given), the “activity change, negative = cytotoxicity” value was 1.7%. With `NC(=O)O` the “activity change, negative = cytotoxicity” value was -5.36%. With `CCOC(=O)NC(=S)Nc1ccccc1NC(=S)NC(=O)OCC` the “activity change, negative = cytotoxicity” value was -20.4%. With `O=C(NCO)NCO` the “activity change, negative = cytotoxicity” value was 1.5%. With `COc1ccc2c(c1OC)CN1CCc3cc4c(cc3C1C2)OCO4` (stereo not given) the “activity change, negative = cytotoxicity” value was 1.08% [at 35.3 µM]. With `Nc1c(Br)cc([N+](=O)[O-])cc1[N+](=O)[O-]` the “activity change, negative = cytotoxicity” value was -21.6%. In the case of `CCCCP(CCCC)CCCC`, the “activity change, negative = cytotoxicity” value is reported as 5.43%. In the case of `CCCCC(=O)Cl`, the “activity change, negative = cytotoxicity” value is reported as -1.44%. With `ClC(Cl)C(Cl)Cl` the “activity change, negative = cytotoxicity” value was 20.2%. For `C#CCN1C(=O)COc2cc(F)c(N3C(=O)C4=C(CCCC4)C3=O)cc21`, the “activity change, negative = cytotoxicity” value was 3.12%. For `C=CCC1=C(C)[C@@H](OC(=O)[C@@H]2[C@@H](C=C(C)C)C2(C)C)CC1=O`, the Potency was 21.9 µM (active). With `Cc1cc(C)nc(Nc2ccccc2)n1` the “activity change, negative = cytotoxicity” value was 6.17%. In the case of `CNC(=O)Oc1c(C(C)(C)C)cc(C)cc1C(C)(C)C`, the “activity change, negative = cytotoxicity” value is reported as 0.671%. In the case of `CNC(=O)Oc1ccccc1C1OCCO1`, the “activity change, negative = cytotoxicity” value is reported as -0.513%. In the case of `CCOP(=O)(OCC)OP(=O)(OCC)OCC`, the “activity change, negative = cytotoxicity” value is reported as -5.12%. For `CN1CCC(O)(c2ccc(F)cc2)C(C(=O)c2ccc(F)cc2)C1` (stereo not given), the “activity change, negative = cytotoxicity” value was 5.58% [at 35.3 µM]. With `CC(C)CC#N` the “activity change, negative = cytotoxicity” value was -13.3%. With `CC(C=O)Cc1ccc2c(c1)OCO2` (stereo not given) the “activity change, negative = cytotoxicity” value was 4.74%. With `Fc1ccc(C2(Cn3cncn3)OC2c2ccccc2Cl)cc1` (stereo not given) the “activity change, negative = cytotoxicity” value was -12.4%. For `CC1COC2(c3ccccc3Cl)c3cc(Cl)ccc3NC(=O)CN12` (stereo not given), the “activity change, negative = cytotoxicity” value was -2.39% [at 35.3 µM]. With `COc1cc(OC)nc(Oc2cccc(Oc3nc(OC)cc(OC)n3)c2C(=O)O)n1` the “activity change, negative = cytotoxicity” value was 15.4%. With `O=[N+]([O-])c1cccc2c([N+](=O)[O-])cccc12` the “activity change, negative = cytotoxicity” value was 12.1%. For `CC(=O)CC(c1ccc(Cl)cc1)c1c(O)c2ccccc2oc1=O` (stereo not given), the “activity change, negative = cytotoxicity” value was -7.28%. With `CC(=O)CCc1ccc2c(c1)OCO2` the “activity change, negative = cytotoxicity” value was -4.06%. In the case of `c1cc2c(c(N3CCNCC3)c1)OCCO2`, the “activity change, negative = cytotoxicity” value is reported as -7.2% [at 35.3 µM].
